Experimental findings from PubChem BioAssay AID624114 (Johns Hopkins Ion Channel Center, 2012) are described below.

Among all 4,000 compounds or so, about 15 (0.4%) were called active.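 The calls were made as follows: active = calcium fluorescence ratio, averaged over duplicates, at least 3 SD of the buffer-well ratio, meaning a nonspecific response in receptor-free cells; inactive = the rest.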 Only a sample is shown.

The nature of the assay: calcium response in parental HEK293 cells, primary screen, counter-screen for MrgX1 allosteric activator project, cell-based, Fluo-4 calcium flux, duplicate (AID 624114). The note with it: Fluo-4 fluorescence ratio, at 10 µM. (In general: The purpose of a counterscreen is to sort out artefacts and off-target activity.)
For the compound `O=C(NC1CCCCC1)C1c2ccccc2C(=O)N1Cc1ccco1` (stereo not drawn), the outcome was inactive.

Consider `Cc1cc2oc3ccc(NCCC4CCCN4C)cc3c(=O)c2cc1C` (stereo not drawn), for which the result was inactive.

In the case of `COCCCNC(=O)C1CCN(c2ccc(N3CCOCC3)nn2)CC1`, the outcome was inactive.

Take `Cc1cc(Br)ccc1NC(=O)c1cnc(N2CCN(c3ccccn3)CC2)c2ccccc12`: the result was inactive.

On to `Cc1ccc(S(=O)(=O)N(C)c2nc3ccccc3n3c(C(C)C)nnc23)cc1`, for which the result was inactive.

Consider `CC1CCN(S(=O)(=O)c2nnc(NC(=O)COc3ccccc3F)s2)CC1`, for which the outcome was inactive.

As for `Cc1ccc(-c2nn(C(C)(C)C)c3ncnc(N)c23)cc1`, the result was inactive.

For the compound `CCC1CCCCN1CCNC(=O)c1[nH]c(C)c(C(C)=O)c1C` (stereo not drawn), the outcome was inactive.

Regarding `O=C(CSc1ncccn1)NC(=O)NCc1ccccc1`, the result was inactive.

In the case of `CC1CCCCN1S(=O)(=O)c1ccc(C(=O)Nc2nnc(-c3cccs3)o2)cc1` (stereo not drawn), the outcome was inactive.

`O=C(Nc1nc2c(F)cc(F)cc2s1)C1COc2ccccc2O1` (stereo not drawn): the outcome was inactive.

As to `O=C1C(=O)N(CC2COc3ccccc3O2)c2ccccc21` (stereo not drawn), the result was inactive.

Regarding `COc1cccc(CNC(=O)C2CCN(S(=O)(=O)c3cccc4cccnc34)CC2)c1`, the result was inactive.

For `COc1ccc(C(=O)NC(=S)NNC(=O)CCc2ccccc2)cc1`, the result was inactive.

In the case of `CCOC(=O)C1=C(O)/C(=C/c2cc(C)n(-c3ccccc3)c2C)N=C1C`, the outcome was inactive.

On to `Cc1ccc2nc(Nc3ccccc3)cc(C)c2c1`, for which the outcome was inactive.

Regarding `Cc1ccc(Cc2cnc(N)s2)o1`, the result was inactive.

For `O=C(CSc1nncn1-c1cccnc1)N1CCOCC1`, the result was inactive.

With `COc1ccc(OC)c(C(=O)c2ccc(Cl)cc2)c1`, the outcome was inactive.

Turning to `CCCc1cc(=S)n2c([nH]c3ccccc32)c1C#N`, the result was inactive.

For the compound `Nc1cc(OC(=O)c2ccccc2Br)nn1S(=O)(=O)c1ccccc1`, the result was inactive.

In the case of `CC(C)(C)n1c(=O)[nH]c2c(c1=O)CCC2`, the result was inactive.

Regarding `CCOC1CCCCC1NS(=O)(=O)c1ccc(Cl)cc1` (stereo not drawn), the outcome was inactive.

Take `C=CCOc1cccc(C2C(C(=O)c3ccc(C)o3)=C(O)C(=O)N2c2nnc(C)s2)c1` (stereo not drawn): the result was inactive.

As for `Cc1cccc(-n2c(Cc3cc(=O)[nH]c(=O)[nH]3)nnc2SC(C)C)c1`, the result was inactive.

`O=C1CCCc2c1nc(-c1cccc(Cl)c1)n2O`: the outcome was inactive.

`Cc1nc(N2CCN(c3ccccn3)CC2)c2c(C)c(C(=O)Nc3ccc(F)c(Cl)c3)sc2n1`: the outcome was inactive.

`Cc1cc(C)n(CCNC(=O)CC2C(=O)NCCN2Cc2ccc(C)o2)n1` (stereo not drawn): the outcome was inactive.

Take `COc1ccc(S(=O)(=O)N2CCN(C(=O)NC3CCCCC3)CC2)cc1`: the outcome was inactive.

With `CCCCC(=O)Nc1ccc2c(c1)C(=O)NC2=O`, the result was inactive.

For the compound `Cc1nn(-c2ccccc2)c(C)c1NC(=O)COc1ccc(Cl)cc1Cl`, the result was inactive.

Take `Cc1ccc(-n2[nH]c(C)c(/C=N/N3C(=O)c4cccc5cccc(c45)C3=O)c2=O)cc1`: the outcome was inactive.

For the compound `COC(=O)Cc1cc(=O)n(-c2nc3ccccc3s2)[nH]1`, the result was inactive.

For the compound `O=C1C(Cc2ccc(O)cc2)NC(=S)N1Cc1ccccc1` (stereo not drawn), the outcome was inactive.

Regarding `Clc1ccc(C=NC23CN4CN(CN(C4)C2)C3)cc1`, the outcome was inactive.

`CC(C)CC(=O)NC(=S)NNC(=O)c1cccc([N+](=O)[O-])c1`: the outcome was inactive.

As to `Cc1[nH][nH]c(=O)c1C(c1ccc(-c2ccc(Cl)cc2)o1)c1c(C)[nH][nH]c1=O`, the result was inactive.

Turning to `O=C(Oc1ccc(C(=S)N2CCOCC2)cc1)c1ccc(F)cc1`, the outcome was inactive.

Turning to `COC(=O)c1ccc(C2C3=C(Nc4nnnn42)c2ccccc2OC3)cc1` (stereo not drawn), the result was inactive.

With `Clc1ccc(-c2nc3ccccn3c2CN2CCSCC2)cc1`, the result was inactive.

As for `CCOCc1nnc(NC(=O)CCC2CCCCC2)s1`, the outcome was inactive.

As for `Cc1ccc2nc(-c3ccc(NC(=O)CN(C)S(=O)(=O)c4ccccc4)cc3)sc2c1`, the outcome was inactive.

On to `Cc1ccc(N/C(N)=N/c2nc(C(F)(F)F)cc(C(F)(F)F)n2)cc1`, for which the outcome was inactive.

For `Cc1cccc(NC(=O)C(C)N2C(=O)C3C4CC(C(Br)C4Br)C3C2=O)c1` (stereo not drawn), the outcome was inactive.

Turning to `O=c1cc(CSc2ccccn2)nc(N2CCN(c3ccccc3)CC2)[nH]1`, the result was inactive.

`CCN(c1cccc(C)c1)S(=O)(=O)c1ccc(-c2coc(C)n2)cc1`: the outcome was inactive.

`CC(C)CC(=O)N/C(N)=N/c1nc2ccccc2s1`: the outcome was inactive.

On to `Cc1nn(-c2ccccc2)c2c1C(c1ccc(F)cc1)C(C#N)=C(N)O2` (stereo not drawn), for which the outcome was inactive.

With `CCOc1ccc(C(=O)NC2CCN(S(=O)(=O)CC)CC2)cc1`, the outcome was inactive.

`CCOC(=O)CNC(=O)CSc1nc2cccnc2n1CC`: the outcome was inactive.

For the compound `Cc1nc(C)c(-c2csc(NCCc3ccccc3)n2)s1`, the outcome was inactive.

As for `C(=N\n1cnnc1)/c1cccnc1`, the outcome was inactive.

As for `Cc1cccc(NC(=O)COc2ccccc2C)n1`, the result was inactive.

`O=C(Nc1ccc(Br)cc1F)C1CC(=O)N(C2CCCCC2)C1` (stereo not drawn): the result was inactive.

Take `COc1ccc(Cc2nc(-c3ccccn3)no2)cc1OC`: the result was inactive.

For `COC(=O)c1ccc(COC(=O)C2CCN(S(=O)(=O)c3c(Cl)cccc3Cl)CC2)o1`, the result was inactive.

Consider `COCC(C)NC(=O)c1ccc(Cl)c(Cl)c1` (stereo not drawn), for which the result was inactive.

Take `CCOc1ccc(C2=CC(c3ccccc3)n3ncnc3N2)cc1` (stereo not drawn): the result was inactive.

Regarding `CCOC(=O)Cc1csc(SCc2cc(=O)oc3cc(O)ccc23)n1`, the outcome was inactive.

`O=C(Nc1ccc(Cl)cc1)Nc1ccc(Oc2cccnc2)nc1`: the result was inactive.

In the case of `O=C(COc1ccc(Cl)cc1)NC(=S)Nc1ccccc1N1CCOCC1`, the result was inactive.

Turning to `N#CC1=C(N)Oc2c(sc3ccccc23)C1c1ccco1` (stereo not drawn), the outcome was inactive.

Consider `O=C(CN1CCN(c2ccccn2)CC1)NC1CCCCC1`, for which the outcome was inactive.

As for `COc1ccc(S(=O)(=O)N2CCOCC2)c(C)c1C`, the result was inactive.

As for `Cc1cc2ncn(CCCCOc3ccccc3)c2cc1C`, the outcome was inactive.

Consider `CCN(CC)c1ccc2oc(=O)c(C)nc2c1`, for which the result was inactive.

In the case of `CN1C(CC(=O)Nc2ccc(Br)cc2)c2ccccc2CC1(C)C` (stereo not drawn), the outcome was inactive.

Consider `COc1ccc(C(=O)NC(=S)NC2CCCCC2)cc1`, for which the result was inactive.

Regarding `O=C(Nc1ccccc1Cl)N1CCN(c2ccc3nncn3n2)CC1`, the result was inactive.

As to `COC(=O)c1c(NC(=O)c2c(Cl)cnn2C)sc(C)c1C`, the outcome was inactive.

`CCOC(=O)c1[nH]c2ccc(C)cc2c1N=C(C)N(C)C`: the outcome was inactive.

For `Cc1cccc(Cn2cnc3c(N)c(C)c(C)cc32)c1`, the result was inactive.

`Cc1ccc(OC(=O)c2cc3ccccc3o2)cc1`: the outcome was inactive.

Consider `CCOC(=O)c1cn(Cc2cccc(C)c2)nn1`, for which the result was inactive.

In the case of `C=CCNC(=O)c1csc(-c2ccccc2)n1`, the outcome was inactive.

On to `O=C(c1cccs1)C1C(c2ccc(Br)cc2)NC(=S)NC1(O)C(F)(F)F` (stereo not drawn), for which the outcome was inactive.

In the case of `CC(=O)Nc1ccc(OC(=O)COc2ccc(Br)cc2)cc1`, the result was inactive.

Turning to `O=C(c1ccc(O)cc1)c1ccc(C(=O)O)c(C(=O)O)c1`, the result was inactive.

`O=C1Cc2ccccc2Sc2ccc(Cl)cc21`: the result was inactive.

On to `CC(Oc1ccc(F)cc1)C(=O)Nc1ccccc1C(=O)NC1CC1` (stereo not drawn), for which the outcome was inactive.

In the case of `O=C(c1ccc(OC2CCN(C(=O)c3cccnc3)CC2)cc1)N1CCCCCC1`, the result was inactive.

For the compound `O=C(COC(=O)c1ccc(NS(=O)(=O)c2cccs2)cc1O)Nc1ccc(F)cc1`, the outcome was inactive.

`COc1cc(C(F)(F)F)nc2c(Br)c(C(C)(C)C)nn12`: the result was inactive.

Regarding `Cc1cc(Nc2cc(N3CCN(C)CC3)nc(Sc3ccc(NC(=O)C4CC4)cc3)n2)n[nH]1`, the outcome was inactive.

In the case of `CC(=O)N1c2ccc(S(=O)(=O)N3CCCC(C(=O)Nc4cccc(Cl)c4)C3)cc2CC1C` (stereo not drawn), the result was inactive.

As for `CCCCOC(=O)CNc1nnc(SCC(=O)OCC)[nH]c1=O`, the outcome was inactive.

On to `COc1ccc(OC)c(Nc2nc3ccccc3n3cnnc23)c1`, for which the outcome was inactive.

On to `Fc1cccc(Cl)c1COc1ccc(-c2nnco2)cc1`, for which the outcome was inactive.
